Results on 26 compounds are retold here after the supplement of paper PMC10037445.

Assay [1] concerns RAW-Dual. The assay is described as follows: NF-kB SEAP reporter activity, fold change vs agonist alone; higher = enhanced NF-kB activity. The settings on record: library stock concentration (final ~1000-fold dilution): 10 mM. A digest of the protocol:
(§1)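 Supernatant from RAW-Dual macrophages was read after 20 hours for IRF by QuantiLuc luminescence and for NF-κB by QuantiBlue absorbance at 620 nm. The cells (50,000 cells/well in DMEM, 384-well plates, 37 °C, 5% CO2) had received 50 nL of library stock by pin tool and, 1 h later, a PRR agonist. Reporter activity is expressed relative to agonist-alone wells as fold change, and wells were flagged cytotoxic if IncuCyte confluency was under 70% of agonist controls in both mask sets.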

In assay [2] the test system is RAW-Dual. Nature of the assay: NF-kB SEAP reporter activity, fold change vs agonist alone; cytotoxicity flag (confluency mask): not cytotoxic; higher = enhanced NF-kB activity. The essentials:
as §1

Assay [3] concerns RAW-Dual. Nature of the assay: NF-kB SEAP reporter activity, fold change vs agonist alone; cytotoxicity flag (confluency mask): cytotoxic (confluency <70% of control); higher = enhanced NF-kB activity. The essentials: as §1
Setting [4] is: cytotoxicity flag (confluency mask): not cytotoxic, agonist: Imiquimod (TLR7) […].
[5] abbreviates: cytotoxicity flag (confluency mask): not cytotoxic, agonist: MPLA (TLR4) […].
Where [6] appears, read: cytotoxicity flag (confluency mask): cytotoxic (confluency <70% of control), agonist: Imiquimod (TLR7) […].
[7] abbreviates: cytotoxicity flag (confluency mask): cytotoxic (confluency <70% of control), agonist: MPLA (TLR4) […].
The mark [8] stands for this setting: agonist: ODN 1826 (TLR9) 0.5 ug/mL.
Setting [9] is: agonist: Pam2CSK4 (TLR2/6) 0.1 ug/mL.
Where [10] appears, read: agonist: Pam3CSK4 (TLR2/1) 0.1 ug/mL.

In all, about 2,900 compounds were measured (“NF-kB SEAP reporter activity, fold change vs agonist alone”: median about 0.99, highest 2% from about 2.6 on). The full list was thinned out, with the highest values kept by preference.

As for `NC(=O)c1cccc(-c2cc(Nc3ccc(OC(F)(F)F)cc3)ncn2)c1`, the entries for the “NF-kB SEAP reporter activity” value in the assay on RAW-Dual [1] (setting [4]) and with RAW-Dual [1] (setting [5]) were 1.24 and 1.11, respectively.

For `COc1ccccc1-c1cc(Nc2cccc(CS(N)(=O)=O)c2)ncn1`, the entries for the “NF-kB SEAP reporter activity” value in the assay with RAW-Dual [1] (setting [4]) and in the assay with RAW-Dual [1] (setting [5]) were 1.45 and 2.59, respectively.

For `COc1cc(F)ccc1-c1ncnc(Nc2cccc(CS(C)(=N)=O)c2)n1` (stereo not drawn), the results for the “NF-kB SEAP reporter activity” value in the assay on RAW-Dual [1] (setting [6]) and with RAW-Dual [1] (setting [7]) were 1.26 and 1.31, respectively.

Turning to `NC(=O)c1cccc(-c2cc(Nc3ccc(OC(F)(F)F)cc3)ncn2)c1` (library stock concentration (final ~1000-fold dilution): 10 mM), the “NF-kB SEAP reporter activity” value was found to be 1.21 in the assay on RAW-Dual [2] (agonist: LPS (TLR4) 0.1 ug/mL), 0.672 in the assay with RAW-Dual [2] (setting [8]), 0.944 with RAW-Dual [2] (setting [9]) and 0.869 in the assay on RAW-Dual [2] (setting [10]).

As for `COc1cc(F)ccc1-c1ncnc(Nc2cccc(CS(C)(=N)=O)c2)n1` (stereo not drawn) (library stock concentration (final ~1000-fold dilution): 10 mM), the “NF-kB SEAP reporter activity” value was found to be 0.786 in the assay on RAW-Dual [3] (agonist: LPS (TLR4) 0.1 ug/mL), 1.4 in the assay on RAW-Dual [3] (setting [8]), 0.277 in the assay with RAW-Dual [3] (setting [9]) and 0.421 with RAW-Dual [3] (setting [10]).

On to `COc1ccccc1-c1cc(Nc2cccc(CS(N)(=O)=O)c2)ncn1` (library stock concentration (final ~1000-fold dilution): 10 mM), for which the “NF-kB SEAP reporter activity” value was found to be 2.67 in the assay on RAW-Dual [2] (agonist: LPS (TLR4) 0.1 ug/mL), 2.18 in the assay with RAW-Dual [2] (setting [8]), 0.783 in the assay on RAW-Dual [2] (setting [9]) and 1.55 in the assay on RAW-Dual [2] (setting [10]).

For the compound `CCOc1cc(=O)[nH]cc1-c1ccc(CC(=O)Nc2cc(C(C)(C)C(F)(F)F)on2)c(F)c1` (library stock concentration (final ~1000-fold dilution): 10 mM), the “NF-kB SEAP reporter activity” value was determined as 0.538 in the assay with RAW-Dual [2] (agonist: LPS (TLR4) 0.1 ug/mL), 0.276 in the assay on RAW-Dual [2] (setting [8]), 0.163 in the assay with RAW-Dual [2] (setting [9]) and 0.188 with RAW-Dual [2] (setting [10]).

On to `CCOc1cc(=O)[nH]cc1-c1ccc(CC(=O)Nc2cc(C(C)(C)C(F)(F)F)on2)c(F)c1`, for which the results for the “NF-kB SEAP reporter activity” value in the assay with RAW-Dual [1] (setting [4]) and with RAW-Dual [1] (setting [5]) were 0.281 and 0.545, respectively.

On to `CC(C)=CCCC(C)(OC1OC(CO)C(O)C(O)C1O)C1CCC2(C)C1C(O)CC1C3(C)CCC(OC4OC(CO)C(O)C(O)C4OC4OC(CO)C(O)C(O)C4O)C(C)(C)C3CCC12C` (stereo not drawn) (library stock concentration (final ~1000-fold dilution): 10 mM), for which the “NF-kB SEAP reporter activity” value in the assay on RAW-Dual [2] (agonist: LPS (TLR4) 0.1 ug/mL) was 0.838; with RAW-Dual [2] (setting [8]), 1.11; in the assay on RAW-Dual [2] (setting [9]) it was 0.899; in the assay on RAW-Dual [2] (setting [10]), 1.02.

`CC(C)=CCCC(C)(OC1OC(CO)C(O)C(O)C1O)C1CCC2(C)C1C(O)CC1C3(C)CCC(OC4OC(CO)C(O)C(O)C4OC4OC(CO)C(O)C(O)C4O)C(C)(C)C3CCC12C` (stereo not drawn): the “NF-kB SEAP reporter activity” value was 1.01 in the assay with RAW-Dual [1] (setting [4]) and 1.02 with RAW-Dual [1] (setting [5]).

Take `CCCC(Nc1nc(-c2ccc(NC(=O)NCC)c(OC)c2)ncc1C)c1cccnc1` (stereo not drawn) (library stock concentration (final ~1000-fold dilution): 10 mM): the “NF-kB SEAP reporter activity” value with RAW-Dual [2] (agonist: LPS (TLR4) 0.1 ug/mL) came out at 5.93; with RAW-Dual [2] (setting [8]) it was 3.66; with RAW-Dual [2] (setting [9]), 2.2; with RAW-Dual [2] (setting [10]), 2.92.

Regarding `CCCC(Nc1nc(-c2ccc(NC(=O)NCC)c(OC)c2)ncc1C)c1cccnc1` (stereo not drawn), the “NF-kB SEAP reporter activity” value with RAW-Dual [1] (setting [4]) was 2.63; with RAW-Dual [1] (setting [5]), 2.57.

Regarding `O=C(/C=C/c1ccc(O)c(O)c1/C=C/c1ccc(O)c(O)c1)OC(Cc1ccc(O)c(O)c1)C(=O)O` (stereo not drawn), the “NF-kB SEAP reporter activity” value in the assay on RAW-Dual [1] (setting [4]) was 0.405; in the assay on RAW-Dual [1] (setting [5]), 0.891.

On to `O=C(/C=C/c1ccc(O)c(O)c1/C=C/c1ccc(O)c(O)c1)OC(Cc1ccc(O)c(O)c1)C(=O)O` (stereo not drawn) (library stock concentration (final ~1000-fold dilution): 10 mM), for which the “NF-kB SEAP reporter activity” value in the assay on RAW-Dual [2] (agonist: LPS (TLR4) 0.1 ug/mL) came to 1.09; with RAW-Dual [2] (setting [8]), 0.836; in the assay with RAW-Dual [2] (setting [9]), 0.837; with RAW-Dual [2] (setting [10]), 0.289.

Regarding `CCn1c2ccccc2c2cc(CNCc3ccccc3OC)ccc21.Cl` (library stock concentration (final ~1000-fold dilution): 10 mM), the “NF-kB SEAP reporter activity” value in the assay with RAW-Dual [3] (agonist: LPS (TLR4) 0.1 ug/mL) stood at 1.06; with RAW-Dual [3] (setting [8]), 0.394; in the assay with RAW-Dual [3] (setting [9]), 0.659; in the assay on RAW-Dual [3] (setting [10]), 0.641.

`CCn1c2ccccc2c2cc(-n3nncc3-c3ccccc3)ccc21`: the “NF-kB SEAP reporter activity” value with RAW-Dual [1] (setting [4]) worked out at 1.66; with RAW-Dual [1] (setting [5]), 2.14.

Regarding `CCn1c2ccccc2c2cc(CNCc3ccccc3OC)ccc21.Cl`, the “NF-kB SEAP reporter activity” value in the assay with RAW-Dual [1] (setting [6]) was 1.22; in the assay with RAW-Dual [1] (setting [7]), 1.37.

For the compound `CCn1c2ccccc2c2cc(-n3nncc3-c3ccccc3)ccc21` (library stock concentration (final ~1000-fold dilution): 10 mM), the “NF-kB SEAP reporter activity” value with RAW-Dual [2] (agonist: LPS (TLR4) 0.1 ug/mL) was found to be 3.15; with RAW-Dual [2] (setting [8]) it was 1.82; in the assay on RAW-Dual [2] (setting [9]), 1.81; in the assay with RAW-Dual [2] (setting [10]), 2.79.

For `CC(=O)N1CCN(c2ccc(NC(=O)Cc3cnc(-c4ccnc(F)c4)c(C)c3)nc2)CC1`, the results for the “NF-kB SEAP reporter activity” value in the assay with RAW-Dual [1] (setting [4]) and in the assay with RAW-Dual [1] (setting [5]) were 0.874 and 1, respectively.

For the compound `CC(=O)N1CCN(c2ccc(NC(=O)Cc3cnc(-c4ccnc(F)c4)c(C)c3)nc2)CC1` (library stock concentration (final ~1000-fold dilution): 10 mM), the “NF-kB SEAP reporter activity” value in the assay on RAW-Dual [2] (agonist: LPS (TLR4) 0.1 ug/mL) is 0.956; in the assay on RAW-Dual [2] (setting [8]), 0.965; with RAW-Dual [2] (setting [9]) it was 0.991; with RAW-Dual [2] (setting [10]), 1.03.

On to `CC(/C=C/C=C(\C)C(=O)OC1OC(COC2OC(CO)C(O)C(O)C2O)C(O)C(O)C1O)=C\C=C\C=C(C)\C=C\C=C(/C)C(=O)OC1OC(COC2OC(CO)C(O)C(O)C2O)C(O)C(O)C1O` (stereo not drawn) (library stock concentration (final ~1000-fold dilution): 10 mM), for which the “NF-kB SEAP reporter activity” value turned out to be 1.08 with RAW-Dual [2] (agonist: LPS (TLR4) 0.1 ug/mL), 0.948 in the assay with RAW-Dual [2] (setting [8]), 1.16 in the assay with RAW-Dual [2] (setting [9]) and 1.19 in the assay with RAW-Dual [2] (setting [10]).

As for `CC(/C=C/C=C(\C)C(=O)OC1OC(COC2OC(CO)C(O)C(O)C2O)C(O)C(O)C1O)=C\C=C\C=C(C)\C=C\C=C(/C)C(=O)OC1OC(COC2OC(CO)C(O)C(O)C2O)C(O)C(O)C1O` (stereo not drawn), the “NF-kB SEAP reporter activity” value worked out at 0.915 in the assay with RAW-Dual [1] (setting [4]) and 1.03 in the assay on RAW-Dual [1] (setting [5]).

As for `CS(=O)(=O)N1CCN(Cc2cc3nc(-c4cccc5[nH]ncc45)nc(N4CCOCC4)c3s2)CC1`, the “NF-kB SEAP reporter activity” value in the assay with RAW-Dual [1] (setting [4]) stood at 1.77; in the assay on RAW-Dual [1] (setting [5]) it was 1.75.

With `Fc1ccc2[nH]ccc2c1-c1nc(N2CCOCC2)c2sc(CN3CCN(CC4CC4)CC3)cc2n1` (library stock concentration (final ~1000-fold dilution): 10 mM), the “NF-kB SEAP reporter activity” value in the assay on RAW-Dual [2] (agonist: LPS (TLR4) 0.1 ug/mL) was determined as 2.9; with RAW-Dual [2] (setting [8]), 0.272; in the assay on RAW-Dual [2] (setting [9]) it was 1.03; in the assay on RAW-Dual [2] (setting [10]) it was 0.935.

`Fc1ccc2[nH]ccc2c1-c1nc(N2CCOCC2)c2sc(CN3CCN(CC4CC4)CC3)cc2n1`: the “NF-kB SEAP reporter activity” value amounted to 0.944 in the assay on RAW-Dual [1] (setting [4]) and 1.25 in the assay on RAW-Dual [1] (setting [5]).

Take `CS(=O)(=O)N1CCN(Cc2cc3nc(-c4cccc5[nH]ncc45)nc(N4CCOCC4)c3s2)CC1` (library stock concentration (final ~1000-fold dilution): 10 mM): the “NF-kB SEAP reporter activity” value came to 1.87 in the assay with RAW-Dual [2] (agonist: LPS (TLR4) 0.1 ug/mL), 0.247 in the assay on RAW-Dual [2] (setting [8]), 1.02 in the assay with RAW-Dual [2] (setting [9]) and 0.72 in the assay with RAW-Dual [2] (setting [10]).
